In PMC7819943, “Rice protein-binding microarrays: a tool to detect cis-acting elements near promoter regions in rice” one finds binding signal data, which are given here for 54 sequences.

The full ranking holds about 39,000 sequences; the median of “fluorescence intensity (a.u.)” is about 4,300, and the highest 2% start at about 39,000. This excerpt belongs to a sample that is enriched for the highest values.

The assay deals with T1, OsSMF1 (Oryza sativa, UniProt Q6ZLB0 1-436).
T1 sequence: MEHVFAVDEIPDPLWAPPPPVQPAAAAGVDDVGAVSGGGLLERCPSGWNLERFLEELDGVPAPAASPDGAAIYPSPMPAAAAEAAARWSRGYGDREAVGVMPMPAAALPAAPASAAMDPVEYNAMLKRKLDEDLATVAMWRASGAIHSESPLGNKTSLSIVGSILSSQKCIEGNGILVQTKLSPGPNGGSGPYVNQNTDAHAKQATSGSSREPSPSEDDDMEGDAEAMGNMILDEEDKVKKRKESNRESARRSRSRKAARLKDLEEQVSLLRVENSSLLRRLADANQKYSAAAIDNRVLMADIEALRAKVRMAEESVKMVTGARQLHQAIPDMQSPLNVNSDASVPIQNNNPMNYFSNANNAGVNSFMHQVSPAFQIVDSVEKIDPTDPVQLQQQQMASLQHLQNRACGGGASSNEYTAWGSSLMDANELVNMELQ
In words: protein-binding microarray (RPBM); PBS, 2% BSA, 51.3 ng/ul salmon testes DNA, 50 uM zinc acetate, 200 nM TF, 25 C, 1 h; high values mean tight binding. As to conditions: protein: recombinant; tags: N-terminal polyhistidine and DsRed monomer fusion (pET32a); chain copies: 2; label: CyDye5-dUTP incorporated in the synthesized complementary strand; 3' TTTTT single-stranded linker to array surface; dsDNA, one strand shown. Put shortly:
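Using Ni–NTA, transcription factors fused N-terminally to polyhistidine and DsRed were purified after expression in E. coli BL21-CodonPlus. These were incubated at 200 nM with a blocked, double-stranded custom Agilent array for 1 h at 25 °C in a buffer containing 50 µM zinc acetate, and the array was washed. The binding signal is per-feature fluorescence intensity (arbitrary units) on an Axon 4000B scanner.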
With “GCCCGGAAGCTAGCGCCTCGTCGACTTGGGCGGCGGCTGACGGAGTCACCTAGTGCAG”, the binding signal was 18000 fluorescence intensity (a.u.).

As to “ATCCAATCTGAGCCGTCCGCTGTACACCGTAGATCTATATCGGAGTCACCTAGTGCAG”, the binding signal was 3450 fluorescence intensity (a.u.).

Consider “CCTCCGACATCTCCAGCCAATTCCAGCTCAGCTCTCGCCGCGGAGTCACCTAGTGCAG”, for which the binding signal was 4150 fluorescence intensity (a.u.).

Regarding “ATAACGGTGCTAATCTACTGGTGACTGTGCCTGGTGGTGGCGGAGTCACCTAGTGCAG”, the binding signal was 4380 fluorescence intensity (a.u.).

In the case of “AATCAATCCATTAATATTTAACATGATCAGGCATTAGTCGCGGAGTCACCTAGTGCAG”, the binding signal is 3580 fluorescence intensity (a.u.).

For the sequence “GCCGTGCCGTGCCGTGCCGGCCCGCGGGCTCGGCCAGCGGCGGAGTCACCTAGTGCAG”, the binding signal is 30700 fluorescence intensity (a.u.).

Turning to “CTCTCCCGCCTCGCCCGTCGACGCCCGCGCCACGTGCAGCCGGAGTCACCTAGTGCAG”, the binding signal was 6190 fluorescence intensity (a.u.).

Take “CCTGAAGTTCTAGATGTTGATTTTGTCATGATGATCTAATCGGAGTCACCTAGTGCAG”: the binding signal is 4580 fluorescence intensity (a.u.).

For “CATCACACCCACTTGTCCGCACACAAGAAGAGACCAGCTACGGAGTCACCTAGTGCAG”, the binding signal is 50600 fluorescence intensity (a.u.).

With “CTTTTGGTCTCGCGCCCACTGACACGTGGGTCCCACGCTCCGGAGTCACCTAGTGCAG”, the binding signal is 6100 fluorescence intensity (a.u.).

In the case of “AAGGTAGGTTGTAGAACTGATGATCTGTCAATGGTGAAATCGGAGTCACCTAGTGCAG”, the binding signal is 4940 fluorescence intensity (a.u.).

For “TGGTCACTGCAGCAGGTTCAGGACAAAGCAACCTGTTTCTCGGAGTCACCTAGTGCAG”, the binding signal is 3600 fluorescence intensity (a.u.).

Regarding “ACAGTACTTGGCTGTAGCGGGCATCTTGTCCTGGCATGTGCGGAGTCACCTAGTGCAG”, the binding signal was 3600 fluorescence intensity (a.u.).

For the sequence “ATAGTATAAAAGTAATGTGATGTGGCTTTATGAGAGAAAACGGAGTCACCTAGTGCAG”, the binding signal was 3780 fluorescence intensity (a.u.).

On to “AAACGATGACTGTTAAATAGGGATTAAAAGGAAAGGATGGCGGAGTCACCTAGTGCAG”, for which the binding signal was 41200 fluorescence intensity (a.u.).

Take “TTCTGTAACTTTTCCAACTCACCTTCCTCGCTTCCCACGCCGGAGTCACCTAGTGCAG”: the binding signal was 4820 fluorescence intensity (a.u.).

Turning to “CTCCACACAGACACACATCCCACCCCACCCACATACACACCGGAGTCACCTAGTGCAG”, the binding signal was 3610 fluorescence intensity (a.u.).

Consider “CGGTGTTTGTAATTCATTTTATATAATGAAAATGGATTATCGGAGTCACCTAGTGCAG”, for which the binding signal was 44600 fluorescence intensity (a.u.).

In the case of “TATATACTCTCTTCGTTTCAAAATGTTTGACGCCGTTAACCGGAGTCACCTAGTGCAG”, the binding signal is 3670 fluorescence intensity (a.u.).

“AGTACTAGTTGGAATCATATGTGTCTATGGAGTATATTTTCGGAGTCACCTAGTGCAG”: the binding signal is 3160 fluorescence intensity (a.u.).

With “TATGGACACCATCCTTGTCATTGGGTTAGGACTGGCCTTACGGAGTCACCTAGTGCAG”, the binding signal was 3630 fluorescence intensity (a.u.).

Regarding “CCCTACGTGCACACATCCAGCTCCATTATATAGCCATTTTCGGAGTCACCTAGTGCAG”, the binding signal is 54800 fluorescence intensity (a.u.).

In the case of “CTCTCCCAGCGGTAATGGAGGGCGGTTTTGCTGACGTGGCCGGAGTCACCTAGTGCAG”, the binding signal is 58300 fluorescence intensity (a.u.).

“TCCGTGCTACAGCTAGCTACAGATATGTAGTCCGTCATTCCGGAGTCACCTAGTGCAG”: the binding signal was 45200 fluorescence intensity (a.u.).

As for “AATGTAGGCACCATACCATGACTGTTTTCACACATTGTACCGGAGTCACCTAGTGCAG”, the binding signal is 3580 fluorescence intensity (a.u.).

“GATCCAACACGTGTCCCCTACCCACGACACGTGGCAACCCCGGAGTCACCTAGTGCAG”: the binding signal was 36500 fluorescence intensity (a.u.).

Consider “TCGGCGCCGCGCCGCGCCACGGAGGGTGTCACGAGACCGCCGGAGTCACCTAGTGCAG”, for which the binding signal was 4790 fluorescence intensity (a.u.).

In the case of “AGCTAGTACCTCACATGCATTCATCTTGCTTGCAATCCGTCGGAGTCACCTAGTGCAG”, the binding signal was 45100 fluorescence intensity (a.u.).

Take “CACTCTTTATTTTATTATGACTTGATTCGTCATCAAATGTCGGAGTCACCTAGTGCAG”: the binding signal is 3870 fluorescence intensity (a.u.).

Turning to “GCGCACACACACACACAGATATATATATATATATATATATCGGAGTCACCTAGTGCAG”, the binding signal is 4200 fluorescence intensity (a.u.).

Consider “TCTTTTCTAAGTCATGTTAGACCAATAGAGATTTCTCAAACGGAGTCACCTAGTGCAG”, for which the binding signal is 27600 fluorescence intensity (a.u.).

Consider “TTGTACAGCAGCGTGCTTCCATATGAGGAAATCCACTTCTCGGAGTCACCTAGTGCAG”, for which the binding signal is 44200 fluorescence intensity (a.u.).

Turning to “CAAAAGTTTTGACGTGTCACATCGGATATACGGACACACACGGAGTCACCTAGTGCAG”, the binding signal is 10800 fluorescence intensity (a.u.).

Take “GATAATTAAGCTGATAGCGAGACATAACAAGCTCTGTTCTCGGAGTCACCTAGTGCAG”: the binding signal is 49600 fluorescence intensity (a.u.).

In the case of “GGATGCATGCATGCTGATGATGTCAGGCTGATACGTGCGTCGGAGTCACCTAGTGCAG”, the binding signal is 7340 fluorescence intensity (a.u.).

For “AAAGCAACAGCAGCCCAGCACACCACAGCACAGCGCCGCTCGGAGTCACCTAGTGCAG”, the binding signal was 3180 fluorescence intensity (a.u.).

As to “AAACCAAAACCAAACCGAAGCTTCCCCATCTCGCGTGAACCGGAGTCACCTAGTGCAG”, the binding signal was 40800 fluorescence intensity (a.u.).

In the case of “TATCAAAATCCACTGCAACATTTAATACATACATAGTGAACGGAGTCACCTAGTGCAG”, the binding signal was 21300 fluorescence intensity (a.u.).

For “GTGCTGTTCCTGCATGTGCATGCATGTATGAGTACGTACGCGGAGTCACCTAGTGCAG”, the binding signal was 3910 fluorescence intensity (a.u.).

With “GTGGTACACGCATGCTGACTAATTAAGACCGACAGAATCCCGGAGTCACCTAGTGCAG”, the binding signal is 3390 fluorescence intensity (a.u.).

On to “GAAGGCGGCGCGGAAGTCGGCGCCGGCGACCGGCGGCGTGCGGAGTCACCTAGTGCAG”, for which the binding signal is 9120 fluorescence intensity (a.u.).

“GCGCGCGCGTTCTCTAATCGAAGTCGATAGGATAGGAGGACGGAGTCACCTAGTGCAG”: the binding signal was 36900 fluorescence intensity (a.u.).

Consider “TCTTTCTGCACTTTCTCTGAACGTGGATAAGACATAACCGCGGAGTCACCTAGTGCAG”, for which the binding signal is 8130 fluorescence intensity (a.u.).

“ATGTGATGCATGATGATTAGATATGCTTGCATGTTAATTTCGGAGTCACCTAGTGCAG”: the binding signal was 3160 fluorescence intensity (a.u.).

Take “GCTTTGCATAGGCACTTTCAAAACTAGATATTAGTAACGCCGGAGTCACCTAGTGCAG”: the binding signal is 51000 fluorescence intensity (a.u.).

On to “TTGGAGTCCGTGCTGCAGCTGGCTACAGATCTGTAGCCCGCGGAGTCACCTAGTGCAG”, for which the binding signal was 37600 fluorescence intensity (a.u.).

Take “GGAGGTGGGGATGGTGGGAGGTTTTGGTTTGGTAAAATAGCGGAGTCACCTAGTGCAG”: the binding signal was 4910 fluorescence intensity (a.u.).

In the case of “GAGGTGTACCACTAAGTGTGTACGTGTATAGTGGGGCGTGCGGAGTCACCTAGTGCAG”, the binding signal was 7420 fluorescence intensity (a.u.).

Take “CAGAAACCAACCAACACAAGACACCGACCGACGCCGACCACGGAGTCACCTAGTGCAG”: the binding signal is 8450 fluorescence intensity (a.u.).

Consider “TAAGATCACCTATAGATATATCATTCCAAGTCATAGATTGCGGAGTCACCTAGTGCAG”, for which the binding signal is 6060 fluorescence intensity (a.u.).

Consider “CGATGGCTGCCACTGCCAACGTCAAGCTCCTCTCCGACGGCGGAGTCACCTAGTGCAG”, for which the binding signal is 3850 fluorescence intensity (a.u.).

For “GGCTGACGGCTGGTGAGAAGCCACGTCAGCATTTAATTCCCGGAGTCACCTAGTGCAG”, the binding signal was 13100 fluorescence intensity (a.u.).

As for “GACCCAGCAAGCAAGAGCGTCTAGTCACCTCAACCACGAACGGAGTCACCTAGTGCAG”, the binding signal was 6180 fluorescence intensity (a.u.).

For “AAATTTTAATACGTGTAGCATTGCTCCCGGTAATGTATTTCGGAGTCACCTAGTGCAG”, the binding signal is 3700 fluorescence intensity (a.u.).
